Targets with a hit are over-represented here; the source holds about 7,900 in all. About 0.6% of all pairs of compound and target were hits. Values without a mark were called inactive.
Tests used:
Assay in all cases: log2 fold change, soluble protein after heating vs DMSO (PISA); higher = thermal stabilisation; K562 cells, 10 uM, 30 min; active = over 0.2 and 3.5 SD of the protein, either way, in both replicates (recomputed)
[1] = compound: CC[C@@H]1C(=O)N(C)c2cnc(Nc3ccc(C(=O)NC4CCN(C)CC4)cc3OC)nc2N1C1CCCC1
Outline: (§1)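 K562 cells at 2×10^6 cells/mL were treated with 10 μM compound for 30 min. Aliquots were heated for 3 min across 48°C-58°C, pooled, and extracted in PBS with 0.5% NP-40 at 4°C; soluble protein was the supernatant after 21,000xg for 90 min. Soluble protein was quantified by TMTpro 16plex LC-MS/MS with channel sums equalised, and reported as log2 fold change in thermal stability against DMSO controls, with values from duplicates.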

volasertib = compound: CC[C@@H]1C(=O)N(C)c2cnc(Nc3ccc(C(=O)N[C@H]4CC[C@H](N5CCN(CC6CC6)CC5)CC4)cc3OC)nc2N1C(C)C [volasertib]
Outline: as §1

[2] = compound: CC[C@H](C)N1C=C(C2=C(C=C(C=C21)C3=CN=C(C=C3)N4CCNCC4)C(=O)NCC5=C(C=C(NC5=O)C)C)C
Outline: as §1

epoxomicin = compound: CC[C@H](C)[C@@H](C(=O)N[C@@H]([C@@H](C)O)C(=O)N[C@@H](CC(C)C)C(=O)[C@]1(CO1)C)NC(=O)[C@H]([C@@H](C)CC)N(C)C(=O)C [epoxomicin]
Outline: as §1

[3] = compound: CCn1c(C(=O)N(C2CC2)C2CC2)cc2c3c(ncn3C)c(Nc3cc(C)n(C)n3)nc21
Outline: as §1

[4] = compound: CCn1cc(-c2ccnc3[nH]c(-c4cccc(CN(C)C)c4)cc23)c(-c2ccc(NC(=O)N(C)C)cc2)n1
Outline: as §1

[5] = compound: CN(C)CC(=O)Nc1ccc2[nH]c(=O)c3ccccc3c2c1
Outline: as §1

rosiglitazone = compound: CN(CCOC1=CC=C(C=C1)C[C@H]2C(=O)NC(=O)S2)C3=CC=CC=N3 (racemic) [rosiglitazone]
Outline: as §1

[6] = compound: CN1C2=C(C3=C1C(=O)N(N=C3)CC4=CC(=CC=C4)N)SC(=C2)S(=O)C
Outline: as §1

[7] = compound: CN1CCC(CNc2ccc3ncc(-c4cccc(OC(F)(F)F)c4)n3n2)CC1
Outline: as §1

Sequence of UniProt Q8IWB1 (Q8IWB1 whole entry, looked up): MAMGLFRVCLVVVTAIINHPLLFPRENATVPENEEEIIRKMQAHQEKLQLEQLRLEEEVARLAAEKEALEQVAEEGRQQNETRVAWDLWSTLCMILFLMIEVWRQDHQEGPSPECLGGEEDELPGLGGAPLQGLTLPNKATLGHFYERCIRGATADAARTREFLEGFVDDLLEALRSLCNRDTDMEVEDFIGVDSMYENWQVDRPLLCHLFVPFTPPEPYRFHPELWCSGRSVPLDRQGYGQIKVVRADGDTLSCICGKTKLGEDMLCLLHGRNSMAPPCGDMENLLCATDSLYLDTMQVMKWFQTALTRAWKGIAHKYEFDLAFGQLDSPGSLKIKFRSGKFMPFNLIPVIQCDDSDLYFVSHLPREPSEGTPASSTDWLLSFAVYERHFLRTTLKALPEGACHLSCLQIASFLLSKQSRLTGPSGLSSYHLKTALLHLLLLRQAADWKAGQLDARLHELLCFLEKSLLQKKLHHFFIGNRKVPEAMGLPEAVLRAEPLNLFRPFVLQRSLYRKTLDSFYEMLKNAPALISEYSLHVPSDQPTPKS
Sequence of UniProt Q6N075 (Q6N075 whole entry, looked up): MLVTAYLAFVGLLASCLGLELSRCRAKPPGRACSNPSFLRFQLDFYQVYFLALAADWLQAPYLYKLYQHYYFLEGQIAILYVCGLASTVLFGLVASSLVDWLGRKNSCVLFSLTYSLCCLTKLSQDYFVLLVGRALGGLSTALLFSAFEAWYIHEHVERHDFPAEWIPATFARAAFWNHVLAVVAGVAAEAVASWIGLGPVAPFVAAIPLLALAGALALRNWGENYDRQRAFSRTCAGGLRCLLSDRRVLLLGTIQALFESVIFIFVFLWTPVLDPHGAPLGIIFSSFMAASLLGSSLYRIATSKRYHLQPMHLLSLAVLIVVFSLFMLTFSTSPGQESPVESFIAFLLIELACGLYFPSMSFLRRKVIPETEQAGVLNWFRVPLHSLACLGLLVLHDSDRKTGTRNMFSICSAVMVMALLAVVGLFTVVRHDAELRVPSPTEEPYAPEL
Sequence of UniProt Q9BU23 (Q9BU23 whole entry, looked up): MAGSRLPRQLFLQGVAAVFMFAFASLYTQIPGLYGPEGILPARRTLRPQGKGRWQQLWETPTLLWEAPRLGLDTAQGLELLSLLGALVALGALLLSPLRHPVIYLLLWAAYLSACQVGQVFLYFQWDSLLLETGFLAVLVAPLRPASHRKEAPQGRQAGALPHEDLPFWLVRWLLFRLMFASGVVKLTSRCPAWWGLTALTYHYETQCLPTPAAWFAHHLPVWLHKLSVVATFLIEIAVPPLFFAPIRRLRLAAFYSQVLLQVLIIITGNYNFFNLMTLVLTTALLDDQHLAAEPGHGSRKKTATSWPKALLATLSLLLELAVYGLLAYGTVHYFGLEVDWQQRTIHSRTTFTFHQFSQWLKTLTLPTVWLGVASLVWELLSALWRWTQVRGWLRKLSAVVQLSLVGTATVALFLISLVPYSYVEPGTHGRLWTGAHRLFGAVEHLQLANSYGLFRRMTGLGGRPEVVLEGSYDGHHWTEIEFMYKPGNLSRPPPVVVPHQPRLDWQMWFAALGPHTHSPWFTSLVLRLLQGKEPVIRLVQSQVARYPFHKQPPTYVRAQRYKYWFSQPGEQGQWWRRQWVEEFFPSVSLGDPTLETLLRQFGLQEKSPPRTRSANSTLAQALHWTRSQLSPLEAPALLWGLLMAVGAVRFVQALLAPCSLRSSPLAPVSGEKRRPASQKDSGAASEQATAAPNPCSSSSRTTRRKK
Sequence of UniProt A8MWY0 (A8MWY0 whole entry, looked up): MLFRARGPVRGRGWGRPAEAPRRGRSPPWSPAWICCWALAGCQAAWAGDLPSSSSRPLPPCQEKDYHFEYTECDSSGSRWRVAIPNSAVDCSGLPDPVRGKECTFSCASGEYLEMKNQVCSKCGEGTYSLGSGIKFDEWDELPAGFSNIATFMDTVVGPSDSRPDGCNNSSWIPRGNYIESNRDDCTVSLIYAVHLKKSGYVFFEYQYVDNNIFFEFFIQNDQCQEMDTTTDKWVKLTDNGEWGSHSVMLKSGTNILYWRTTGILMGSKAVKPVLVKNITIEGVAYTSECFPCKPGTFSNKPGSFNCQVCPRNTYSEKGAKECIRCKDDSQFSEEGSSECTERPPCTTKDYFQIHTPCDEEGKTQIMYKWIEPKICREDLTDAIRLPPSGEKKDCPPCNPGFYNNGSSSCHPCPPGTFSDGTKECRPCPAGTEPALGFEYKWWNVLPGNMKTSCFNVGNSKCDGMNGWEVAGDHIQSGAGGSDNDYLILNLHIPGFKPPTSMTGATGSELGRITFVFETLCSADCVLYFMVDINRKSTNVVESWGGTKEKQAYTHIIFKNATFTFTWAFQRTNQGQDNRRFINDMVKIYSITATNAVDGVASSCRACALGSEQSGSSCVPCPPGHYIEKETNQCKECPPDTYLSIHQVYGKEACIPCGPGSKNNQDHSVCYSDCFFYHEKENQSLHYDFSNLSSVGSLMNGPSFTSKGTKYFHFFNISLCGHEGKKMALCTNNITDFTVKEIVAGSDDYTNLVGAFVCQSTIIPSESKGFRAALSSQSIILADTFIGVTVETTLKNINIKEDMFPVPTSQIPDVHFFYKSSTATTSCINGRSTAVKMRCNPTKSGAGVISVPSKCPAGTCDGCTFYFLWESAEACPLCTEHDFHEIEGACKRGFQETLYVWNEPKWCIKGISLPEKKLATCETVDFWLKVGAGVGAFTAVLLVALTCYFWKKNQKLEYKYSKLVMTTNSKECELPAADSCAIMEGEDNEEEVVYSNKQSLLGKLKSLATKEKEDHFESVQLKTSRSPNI
Sequence of UniProt P14174 (P14174 whole entry, looked up): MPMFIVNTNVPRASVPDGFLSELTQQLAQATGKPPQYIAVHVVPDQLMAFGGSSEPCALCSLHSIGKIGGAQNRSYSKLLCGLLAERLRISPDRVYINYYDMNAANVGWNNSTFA
Sequence of UniProt O43318 (O43318 whole entry, looked up): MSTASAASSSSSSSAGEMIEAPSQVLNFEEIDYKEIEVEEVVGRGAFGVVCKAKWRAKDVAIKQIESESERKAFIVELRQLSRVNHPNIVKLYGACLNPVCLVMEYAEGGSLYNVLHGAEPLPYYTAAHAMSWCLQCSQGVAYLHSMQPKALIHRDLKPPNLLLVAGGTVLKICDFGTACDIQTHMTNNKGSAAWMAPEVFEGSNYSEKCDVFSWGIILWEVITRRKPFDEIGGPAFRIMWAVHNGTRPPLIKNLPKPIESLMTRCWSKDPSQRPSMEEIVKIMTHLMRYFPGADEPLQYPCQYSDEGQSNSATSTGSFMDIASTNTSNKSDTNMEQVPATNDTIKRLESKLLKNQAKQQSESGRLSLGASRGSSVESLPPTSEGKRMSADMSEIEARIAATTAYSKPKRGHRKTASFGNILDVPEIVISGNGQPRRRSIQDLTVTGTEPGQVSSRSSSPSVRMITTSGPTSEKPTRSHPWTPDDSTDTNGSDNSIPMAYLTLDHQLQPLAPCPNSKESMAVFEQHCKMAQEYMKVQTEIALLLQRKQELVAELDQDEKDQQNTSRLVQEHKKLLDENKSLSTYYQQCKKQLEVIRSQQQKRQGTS
Sequence of UniProt O95140 (O95140 whole entry, looked up): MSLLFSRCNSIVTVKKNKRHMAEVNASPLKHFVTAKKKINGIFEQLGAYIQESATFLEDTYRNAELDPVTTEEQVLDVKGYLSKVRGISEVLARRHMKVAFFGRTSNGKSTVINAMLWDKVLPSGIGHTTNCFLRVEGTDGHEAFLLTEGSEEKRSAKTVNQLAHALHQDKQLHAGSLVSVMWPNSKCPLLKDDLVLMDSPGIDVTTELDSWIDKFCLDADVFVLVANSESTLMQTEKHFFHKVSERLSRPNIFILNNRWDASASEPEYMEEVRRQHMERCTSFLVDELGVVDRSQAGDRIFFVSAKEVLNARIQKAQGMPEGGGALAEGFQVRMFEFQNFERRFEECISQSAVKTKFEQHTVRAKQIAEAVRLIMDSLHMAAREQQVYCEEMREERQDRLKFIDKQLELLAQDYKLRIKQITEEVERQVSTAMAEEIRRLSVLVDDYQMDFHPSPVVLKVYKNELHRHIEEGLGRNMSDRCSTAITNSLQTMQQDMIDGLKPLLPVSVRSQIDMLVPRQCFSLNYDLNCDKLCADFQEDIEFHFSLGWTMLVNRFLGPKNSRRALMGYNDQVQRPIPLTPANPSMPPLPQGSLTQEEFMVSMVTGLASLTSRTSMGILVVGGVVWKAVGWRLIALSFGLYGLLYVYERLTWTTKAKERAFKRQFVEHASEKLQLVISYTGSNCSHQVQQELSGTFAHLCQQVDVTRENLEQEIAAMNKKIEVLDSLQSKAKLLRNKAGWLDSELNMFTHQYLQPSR
Sequence of UniProt Q9UBF1 (Q9UBF1 whole entry, looked up): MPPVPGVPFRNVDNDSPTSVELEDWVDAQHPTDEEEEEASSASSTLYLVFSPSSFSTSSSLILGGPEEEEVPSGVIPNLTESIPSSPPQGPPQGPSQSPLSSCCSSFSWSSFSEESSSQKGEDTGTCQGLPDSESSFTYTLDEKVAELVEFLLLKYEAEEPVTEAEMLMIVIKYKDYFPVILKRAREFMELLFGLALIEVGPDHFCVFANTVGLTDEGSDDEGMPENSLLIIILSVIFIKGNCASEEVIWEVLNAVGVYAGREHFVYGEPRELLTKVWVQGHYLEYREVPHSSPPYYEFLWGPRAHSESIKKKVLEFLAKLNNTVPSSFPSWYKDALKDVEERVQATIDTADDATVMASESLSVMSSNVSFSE
Sequence of UniProt Q96AQ8 (Q96AQ8 whole entry, looked up): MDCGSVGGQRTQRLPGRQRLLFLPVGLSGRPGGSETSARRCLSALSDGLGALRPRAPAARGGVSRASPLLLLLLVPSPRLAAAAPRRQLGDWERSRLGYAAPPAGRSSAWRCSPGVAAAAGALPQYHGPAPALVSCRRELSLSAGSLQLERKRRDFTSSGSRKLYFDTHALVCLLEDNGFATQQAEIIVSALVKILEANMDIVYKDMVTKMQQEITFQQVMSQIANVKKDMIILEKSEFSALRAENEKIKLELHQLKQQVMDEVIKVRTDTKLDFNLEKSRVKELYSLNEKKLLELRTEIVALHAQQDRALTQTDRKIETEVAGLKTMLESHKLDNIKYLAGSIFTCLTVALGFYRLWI

Target	log2 fold change [1]	log2 fold change (volasertib)	log2 fold change [2]	log2 fold change (epoxomicin)	log2 fold change [3]	log2 fold change [4]	log2 fold change [5]	log2 fold change (rosiglitazone)	log2 fold change [6]	log2 fold change [7]
IKZF1 (UniProt Q13422)	0.079	-0.067	0.053	-0.052	0.018	-0.048	0.024	0.008	0.051	-0.239
KIAA1324L (UniProt A8MWY0)	-0.312 (active)	-0.293 (active)	-0.012	0.015	0.011	-0.019	0.091	0.111	-0.112	-0.14
ITPRIP (UniProt Q8IWB1)	-0.037	-0.148	-0.012	-0.019	-0.016	0.031	0	0.044	-0.111	-0.017
LARP1 (UniProt Q6PKG0)	0.098	0.071	0.047	-0.034	0.061	0.016	-0.054	0.014	0.131	0.025
MAP2K1 (UniProt Q02750)	-0.017	-0.058	0.024	0.053	-0.006	-0.092	0.032	0.029	-0.06	-0.113
MIA2 (UniProt Q96PC5)	-0.039	-0.29 (active)	0.005	0.037	-0.009	0.054	0.005	0.034	0.031	0.053
MED1 (UniProt Q15648)	0.073	0.077	0.076	-0.051	-0.001	-0.04	-0.054	0.001	0.024	-0.025
MAP3K7 (UniProt O43318)	-0.015	-0.369 (active)	-0.008	0.018	0.032	0.043	0.046	0.079	0.079	-0.093
LPIN1 isoform 7 (UniProt Q14693)	0.06	-0.002	0.063	0.098	0.011	-0.045	0.012	0.055	0.008	-0.016
L2HGDH (UniProt Q9H9P8)	-0.088	-0.014	0.006	-0.02	-0.023	-0.067	-0.027	0.031	-0.11	-0.325 (active)
LDLR (UniProt P01130)	-0.135	-0.176	-0.028	0.031	-0.007	0.058	-0.059	0.009	-0.004	0.064
MFN2 (UniProt O95140)	-0.1	-0.23	0.011	0.047	-0.004	0.011	0.009	0.03	-0.011	-0.213
LNPK (UniProt Q9C0E8)	0.02	0.024	-0.038	-0.007	-0.032	0.018	-0.042	0.01	0.012	0.059
IRAK4 (UniProt Q9NWZ3)	-0.138	-0.299	0.048	0.038	-0.092	-0.033	0.061	0.042	0.029	0.013
LMF2 (UniProt Q9BU23)	-0.109	-0.332 (active)	-0.027	0	-0.053	0.12	-0.017	0.039	-0.007	-0.035
KIF1B isoform 4 (UniProt O60333)	-0.042	-0.11	0.052	0.039	-0.015	-0.005	0.123	0.059	-0.001	-0.299 (active)
IPO9 (UniProt Q96P70)	-0.227 (active)	-0.611 (active)	-0.003	-0.031	0.03	0.034	0.009	0.018	-0.007	-0.077
LMNB2 (UniProt Q03252)	0.027	-0.077	0.024	0.028	-0.061	0.043	-0.033	-0.005	-0.01	0.014
MIF (UniProt P14174)	0.025	0.021	-0.096	0.454 (active)	0.015	0.081	0.025	-0.012	-0.038	0.211
MAGEC2 (UniProt Q9UBF1)	-0.017	-0.146	0.028	-0.062	0.038	-0.048	-0.007	0.011	-0.063	0
ILKAP (UniProt Q9H0C8)	-0.135	-0.343 (active)	0.127	0.077	-0.071	-0.052	0.086	0.023	-0.085	-0.064
MAD2L1 (UniProt Q13257)	-0.058	-0.381 (active)	0.016	-0.045	0	-0.038	0.002	0.052	-0.081	-0.166
MAPKAPK2 (UniProt P49137)	-0.058	-0.059	0.026	0.049	0.022	-0.002	0.032	0.023	-0.007	-0.018
MFSD5 isoform 2 (UniProt Q6N075)	0.052	0.111	-0.124	0.427 (active)	-0.012	0.028	-0.092	-0.032	-0.056	0.14
LMBRD2 (UniProt Q68DH5)	-0.063	-0.042	-0.012	0.081	-0.007	-0.018	0.002	-0.023	-0.008	-0.362 (active)
MCUR1 (UniProt Q96AQ8)	0.022	0.137	0.006	0.009	-0.027	-0.041	-0.038	0.025	-0.042	-0.115
IPO13 (UniProt O94829)	-0.367 (active)	-0.291 (active)	-0.081	0.048	0.015	-0.084	-0.013	0.072	0.048	-0.333 (active)
KIF21A isoform 4 (UniProt Q7Z4S6)	0.073	-0.019	0.038	0.066	-0.037	-0.121	0.013	0.033	0.054	0.076
LUC7L3 (UniProt O95232)	-0.057	-0.185	0.027	0.005	-0.025	0	-0.031	0.004	-0.009	-0.074
IRF2BPL (UniProt Q9H1B7)	0.01	-0.043	-0.012	0.108	-0.042	-0.023	0.036	0.067	-0.068	-0.018

Source: the supplement of paper PMC10849652
